{"source": "PubChem BioAssay (NCATS)", "note": "Records with an inconclusive call do not appear. Where a call stands in place of a potency, no number is given. Active and inactive are the calls of the source. Calls come from the whole dose curve."}
{"target": "Nucleoprotein (Lymphocytic choriomeningitis virus (strain Armstrong)) (UniProt P09992)", "sequence (P09992 whole entry, looked up)": "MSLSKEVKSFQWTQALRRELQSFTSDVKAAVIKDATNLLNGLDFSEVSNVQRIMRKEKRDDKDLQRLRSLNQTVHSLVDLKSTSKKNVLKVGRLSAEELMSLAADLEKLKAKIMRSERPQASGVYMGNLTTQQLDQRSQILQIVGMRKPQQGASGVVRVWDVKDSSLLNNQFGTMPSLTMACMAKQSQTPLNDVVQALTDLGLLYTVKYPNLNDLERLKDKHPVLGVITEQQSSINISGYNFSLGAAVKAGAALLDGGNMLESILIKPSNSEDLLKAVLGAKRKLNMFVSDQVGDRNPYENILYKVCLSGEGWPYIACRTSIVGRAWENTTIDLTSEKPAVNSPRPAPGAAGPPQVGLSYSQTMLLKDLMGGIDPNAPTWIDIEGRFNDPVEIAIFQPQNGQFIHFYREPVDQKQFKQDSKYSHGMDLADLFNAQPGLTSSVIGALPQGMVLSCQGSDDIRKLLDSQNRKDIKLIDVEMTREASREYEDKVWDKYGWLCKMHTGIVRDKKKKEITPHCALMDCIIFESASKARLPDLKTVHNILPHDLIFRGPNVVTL", "assay": "qHTS for Inhibitors of the Functional Ribonucleoprotein Complex (vRNP) of Lymphocytic Choriomeningitis Arenaviruses (LCMV): LCMV Primary Screen - GLuc reporter signal (AID 1347086); note: nearly all actives have a fitted effect of over 70% in size", "conditions": "LCMV minigenome vRNP cell assay, Gaussia luciferase reporter; series mostly up to 57.5 µM"}
{"smiles": "CC1(C)S[C@@H]2[C@H](NC(=O)Cc3ccccc3)C(=O)N2[C@H]1C(=O)O", "note": "(tested in a mixture with another compound)", "Potency": "inactive"}
{"smiles": "CCOc1ccc2ccccc2c1C(=O)N[C@@H]1C(=O)N2[C@@H]1SC(C)(C)[C@@H]2C(=O)O", "Potency": "inactive"}
{"smiles": "O=C(O)c1cn(C2CC2)c2cc(N3CCNCC3)c(F)cc2c1=O", "Potency": "inactive"}
{"smiles": "CN(C)CCC[C@@]1(c2ccc(F)cc2)OCc2cc(C#N)ccc21", "Potency": "inactive"}
{"smiles": "Clc1ccc(C(c2ccccc2Cl)C(Cl)Cl)cc1", "note": "(centres undefined)", "Potency": "inactive"}
{"smiles": "CN1CCc2cccc3c2[C@H]1Cc1ccc(O)c(O)c1-3", "Potency": "inactive"}
{"smiles": "CCCNCC(O)COc1ccccc1C(=O)CCc1ccccc1", "note": "(centres undefined)", "Potency": "inactive"}
{"smiles": "C[n+]1ccccc1/C=N/O", "Potency": "inactive"}
{"smiles": "CC(C)(C#N)c1cc(Cn2cncn2)cc(C(C)(C)C#N)c1", "Potency": "inactive"}
{"smiles": "Oc1cn2c(n1)Nc1ccc(Cl)c(Cl)c1C2", "Potency": "inactive"}
{"smiles": "CNCC[C@@H](Oc1ccccc1C)c1ccccc1", "Potency": "inactive"}
{"smiles": "NS(=O)(=O)c1cc2c(cc1Cl)NC=NS2(=O)=O", "Potency": "inactive"}
{"smiles": "COc1cc2c(cc1OC)C(=O)C(CC1CCN(Cc3ccccc3)CC1)C2", "note": "(centres undefined)", "Potency": "inactive"}
{"smiles": "O=C(CCCCCCC(=O)Nc1ccccc1)NO", "Potency": "inactive"}
{"smiles": "Cc1ccc(S(=O)(=O)NC(=O)NN2CCCCCC2)cc1", "Potency": "inactive"}
{"smiles": "O=c1n(CCCN2CCN(c3cccc(Cl)c3)CC2)nc2ccccn12", "Potency": "inactive"}
{"smiles": "C[C@@H]1CC(=O)NN=C1c1ccc(NN=C(C#N)C#N)cc1", "Potency": "inactive"}
{"smiles": "NC(=O)C(c1ccccc1)(c1ccccc1)[C@@H]1CCN(CCc2ccc3c(c2)CCO3)C1", "Potency": "inactive"}
{"smiles": "CCCCCOC(=O)Nc1nc(=O)n([C@@H]2O[C@H](C)[C@@H](O)[C@H]2O)cc1F", "Potency": "inactive"}
